The record followed here is PubChem BioAssay (EPA / NIEHS).

Activity calls are given as the source filed them. Rule for the calls: active = hit-call score of the fitted dose curve at least 0.9, where 1 is the maximum; inactive = score below 0.9.

A short description of the test: APR_HepG2_CellCycleArrest_72hr: Apredica 72-hour HepG2 Assay for Cell Cycle Arrest (AID 2282914). As to conditions: high-content imaging, actives raise or lower the signal. As to the method: APR_HepG2_72hr is a cell-based, multiplexed-readout assay that uses HepG2, a human liver cell line, with measurements taken at 72 hours after chemical dosing in a 384-well plate.APR_HepG2_CellCycleArrest_72hr is one of 10 assay component(s) measured or calculated from the APR_HepG2_72hr assay. It is designed to make measurements of cell phenotype, a form of morphology reporter, as detected with fluorescence intensity signals by HCS Fluorescent Imaging technology.Data from the assay component APR_HepG2_CellCycleArrest_72hr was analyzed into 1 assay endpoint. This assay endpoint, APR_HepG2_CellCycleArrest_72hr, was analyzed with bidirectional fitting relative to DMSO as the negative control and baseline of activity. Using a type of morphology reporter, measures of all nuclear dna for gain or loss-of-signal activity can be used to understand the signaling at the pathway-level as they relate to the gene . Furthermore, this assay endpoint can be referred to as a primary readout, because this assay has produced multiple assay endpoints where this one serves a signaling function. To generalize the intended target to other relatable targets, this assay endpoint is annotated to the cell cycle intended target family, where the subfamily is arrest.
Cells were treated with dimethyl sulfoxide (DMSO) as a solvent control at a final concentration of 0.5% v/v or with compounds in DMSO with a resulting final DMSO concentration of 0.5% v/v. Compound treatment was done at concentrations of 0.39, 0.78, 1.56, 3.12, 6.24, 12.5, 25, 50, 100, and 200 uM in duplicate on each plate. Cells were treated with compounds for 1, 24, or 72 hr. Carbonyl […] m-chloro-phenylhydrazone (CCCP) and taxol were used as positive controls for mitochondrial function and cytoskeletal stability, respectively; DMSO served as the negative control for this experiment. Cells were fixed by the direct addition of 50 uL formaldehyde in Hank's Balanced Salt Solution (HBSS) to a final concentration of 3.7%. After incubation in the fixation medium for 30 min at room temperature (293-298 K), cells were rinsed twice with HBSS and treated with cell permeabilization buffer (16 uL of 0.5% Triton X-100) for 10 min at room temperature (293-298 K) before labeling. For mitochondrial membrane potential and mitochondrial measurements, pre-fixed cells were incubated with 50 uL of MitoTracker Red CMXRos (Invitrogen) at a concentration of 250 nM for 30 min before fixation. In the remaining cases, post-fixed cells were labeled by incubation with a multiplexed mixture of primary antibodies in HBSS for 60 min at room temperature (293-298 K) to detect immunoreactivity of c-Jun (1:500), phospho-histone H3 (1:100), phospho-histone H2A.x (1:200), p53 (1:400), alpha-tubulin (1:200) and Hoechst 33342 (2 ug/mL). Cells were labeled for multiplexed imaging on two separate plates: a) Hoechst 33342, MitoTracker Red, phospho-histone H3, and alpha-tubulin, and b) Hoechst 33342, phospho-histone H2A.x, and c-Jun. A final rinse with HBSS (50 uL) was performed before analysis. The primary and secondary antibodies for the proteins were phospho-histone H3 (rabbit anti-phospho-histone H3 and FITC-donkey anti-rabbit IgG), phospho-histone H2A.x (mouse anti-phospho-histone H2A.x and FITC-donkey anti-mouse IgG), c-Jun (rabbit anti-phospho-c-Jun and Cy3-donkey anti-rabbit IgG), p53 (sheep anti-p53 and Cy5-donkey anti-sheep IgG), alpha-tubulin (mouse anti-alpha-tubulin and Cy5-donkey anti-mouse IgG). These antibodies are available as the CellCiphr HepG2 assay kit (Millipore).Digital images of each well were captured using a Cellomics ArrayScan VTI (Thermo Scientific Cellomics) (0.8 NA objective, 0.63x optical coupler, and XF-93 filter set) at 20x magnification. The images were acquired using the autofocus feature of the ArrayScan instrument, which entails the following steps. First, the camera focuses on channel 1 (Hoechst 33342), where nuclei are identified. Second, a Z offset of 1 um is used for capturing mitochondria (MitoTracker Red). […]
With `CC(C)c1cccc(C(C)C)c1NC(=O)NS(=O)(=O)c1cc(C(C)(C)O)co1`, the molecule was classed as inactive.
In the case of `CC(=O)O[C@]1(C(C)=O)CC[C@H]2[C@@H]3C=C(Cl)C4=CC(=O)[C@@H]5C[C@@H]5[C@]4(C)[C@H]3CC[C@@]21C`, the molecule was classed as inactive.
Regarding `COC(=O)CCCC(=O)OC`, the molecule was called inactive.
On the same count and under the same terms, under `CC(COCC(C)OC(=O)c1ccccc1)OC(=O)c1ccccc1` (stereo not given) stands “inactive”; under `Cc1c(C)c2c(c(C)c1O)CCC(C)(COc1ccc(CC3SC(=O)NC3=O)cc1)O2` (stereo not given), “inactive”.
As to `CSc1ccc(Oc2ccc(S(N)(=O)=O)cc2CN(C)C)cc1C`, the result was inactive.
On to `O=C1NC(=O)C(c2ccccc2)(c2ccccc2)N1`, for which the result was inactive.
On the same count and under the same terms, for `C#CC(O)C(CC)CCCC` (stereo not given) the value was “inactive”; for `Cc1cn([C@H]2C=C[C@@H](CO)O2)c(=O)[nH]c1=O`, “inactive”.
As for `CN(C)CCCN1c2ccccc2Sc2ccc(Cl)cc21`, the AC50 (usually the concentration at which the activity in the assay is half-maximal) was 102 µM (active).
As to `CC(C)COC(=O)CCCCC(=O)OCC(C)C`, the result was inactive.
In the case of `C=CCCCCCCCCCCCC`, the result was inactive.
For the molecule `O=NO`, the call was inactive.
Regarding `CCC(C)N(C)C(=O)c1cc2ccccc2c(-c2ccccc2Cl)n1` (stereo not given), the result was inactive.
Regarding `CCCCc1nc2cccnc2n1Cc1ccc(-c2ccccc2-c2nnn[nH]2)cc1`, the molecule was called inactive.
Take `O=C(NS(=O)(=O)/C=C/c1cccs1)c1ccc(F)cc1Br`: the result was inactive.
With `O=C(N[C@@H](c1ccccc1)[C@@H]1CCCCN1)c1cccc(C(F)(F)F)c1Cl`, the result was inactive.
For the molecule `Cc1cc(SC2=C(O)C[C@@](CCc3ccc(N)cc3)(C(C)C)OC2=O)c(C(C)(C)C)cc1CO`, the call was inactive.
Turning to `CCCCC(CC)COP(=O)(OCC(CC)CCCC)OCC(CC)CCCC` (stereo not given), the molecule was classed as inactive.
As for `O=C(O)CC(O)(CC(=O)O)C(=O)O`, the call was inactive.
On the same count and under the same terms, under `O=C(O)c1[nH]n(-c2ccc(S(=O)(=O)O)cc2)c(=O)c1N=Nc1ccc(S(=O)(=O)O)cc1` stands “inactive”; under `CCCCCCCC(=O)OC`, “inactive”; under `CC(C)NCC(O)c1ccc(O)c(O)c1` (stereo not given), “inactive”.
In the case of `COC(=O)[C@H]1[C@H]2C[C@@H]3c4[nH]c5cc(OC)ccc5c4CCN3C[C@H]2C[C@@H](OC(=O)c2cc(OC)c(OC)c(OC)c2)[C@@H]1OC`, the outcome was inactive.
For `CC(C)(C)c1ccccc1`, the call was inactive.
The same measure, in the same setting: for `CC(C)c1cccc(C(C)C)c1` the value was “inactive”.
In the case of `OCC(O)CO`, the molecule was classed as inactive.
Take `CC(N)=O`: the molecule was classed as inactive.
As to `CCOCCOCCO`, the result was inactive.
`CCCCC(CC)COC(=O)CCCCCCCC(=O)OCC(CC)CCCC` (stereo not given): the call was inactive.
For `Cn1cnc2c1c(=O)[nH]c(=O)n2C`, the outcome was inactive.
Take `Cc1cc(Cc2ccc(N)c(C)c2)ccc1N`: the AC50 is 103 µM (active).
`CCCC(=O)O`: the result was inactive.
As for `CCCCCCC(C=O)=Cc1ccccc1`, the AC50 is 57 µM (active).
Turning to `O=C(O)c1cccnc1`, the outcome was inactive.
Consider `CC(=O)CC(c1ccccc1)c1c(O)c2ccccc2oc1=O` (stereo not given), for which the result was inactive.
As to `CCc1cc(C2=C(C(=O)O)N(c3ccccc3C(F)(F)F)S(=O)(=O)c3ccccc32)cc2c1OCO2`, the outcome was inactive.
With `NC(=Nc1ccccc1)Nc1ccccc1`, the outcome was inactive.
On to `CC1(C)C(=O)NC(=O)N1CO`, for which the outcome was inactive.
`CC1=C(C)S(=O)(=O)CCS1(=O)=O`: the AC50 was 42.8 µM (active).
